CYP2C9 inh = blockers of cytochrome P450 2C9 activity – biochemical, luminescence, ADME assay, primary screen; P11712; CYP2C9 Supersomes, luciferin-H conversion; inhibition, % at 5 µM; hit rate 20% among 96,000; AID 777, 2007;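 active = blocking of liver enzyme CYP2C9 beyond about 50% at 5 µM, limit read from the data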
CYP2C9 act = human CYP2C9 activators, primary screen, biochemical, luminescence; Cytochrome P450 2C9 (Homo sapiens), P11712; recombinant CYP2C9, luciferin-H conversion; hits give high values; factor 1 = untreated enzyme, 0 = blocked; activation factor at 5 µM; hit rate 1.4% among 96,000;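 active = activation factor of 2 or more for CYP2C9 at a 5 µM dose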;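 note: 0 = sulfaphenazole-blocked wells and 1 = vehicle-only wells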
Mac1 fbg enh = enhancers of CD11b/CD18 adhesion to fibrinogen, primary screen, K562 cells, luminescence; activation, % at 10 µM; ATPlite luminescence; Integrin beta-2 (Homo sapiens) + Integrin alpha-M (Homo sapiens), P05107+P11215; hit rate 0.07% among 93,000;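 active = 10 µM primary screen giving 50% or more activity, confirmed by 40% or more on retest at that dose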
Target sequence (P05107 whole entry, looked up, other chains not shown): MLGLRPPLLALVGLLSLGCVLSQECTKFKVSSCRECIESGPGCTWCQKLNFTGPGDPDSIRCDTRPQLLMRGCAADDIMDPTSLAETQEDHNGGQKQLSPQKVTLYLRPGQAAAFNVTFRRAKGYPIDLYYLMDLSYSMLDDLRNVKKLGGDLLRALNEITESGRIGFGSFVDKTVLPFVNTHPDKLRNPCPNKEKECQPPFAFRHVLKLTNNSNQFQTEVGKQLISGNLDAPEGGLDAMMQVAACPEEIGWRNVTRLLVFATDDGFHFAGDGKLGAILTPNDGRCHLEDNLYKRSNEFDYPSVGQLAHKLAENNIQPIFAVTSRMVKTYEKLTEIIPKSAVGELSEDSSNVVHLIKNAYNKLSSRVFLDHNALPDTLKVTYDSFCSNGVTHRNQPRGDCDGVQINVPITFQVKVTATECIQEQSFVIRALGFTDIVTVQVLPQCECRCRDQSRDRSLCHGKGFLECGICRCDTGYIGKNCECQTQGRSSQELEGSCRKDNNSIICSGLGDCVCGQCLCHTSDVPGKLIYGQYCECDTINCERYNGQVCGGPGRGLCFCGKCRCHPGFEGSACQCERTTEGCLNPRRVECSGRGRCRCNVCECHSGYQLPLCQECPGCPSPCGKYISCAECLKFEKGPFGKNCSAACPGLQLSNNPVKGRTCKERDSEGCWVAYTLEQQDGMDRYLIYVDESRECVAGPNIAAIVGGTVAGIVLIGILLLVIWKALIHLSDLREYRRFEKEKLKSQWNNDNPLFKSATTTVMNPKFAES
CYP2C19 activ = human CYP2C19 activators, primary screen, biochemical, luminescence; activation factor at 5 µM; recombinant CYP2C19, luciferin-H EGE luminescence; hits give high values; 0 = fully inhibited enzyme, 1 = untreated enzyme; 96,000 tested, under 10 active; Cytochrome P450 2C19 (Homo sapiens), P33261;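 active = activation factor of at least 2 at 5 µM in the primary screen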;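 note: 0 = wells with 2.5 mM tranylcypromine and 1 = vehicle-only wells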
CD11b adhes inh = inhibitors of CD11b/CD18 adhesion to fibrinogen, primary screen, K562 cells, luminescence; AID 1497, 2009; inhibition, % at 10 µM; hit rate 0.54% among 93,000; ATPlite luminescence; Mn2+ added to activate the integrin; Integrin beta-2 (Homo sapiens) + Integrin alpha-M (Homo sapiens), P05107+P11215;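 active = primary inhibition of 50% or more at 10 µM, then 40% or more on retest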
CYP2C19 inhib = blockers of cytochrome P450 2C19 activity – biochemical, luminescence, ADME assay, primary screen | inhibition, % at 5 µM | CYP2C19 Supersomes, luciferin-H EGE luminescence, 30 min | hit rate 21% among 96,000;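 active = CYP2C19 inhibition above a set limit at 5 µM in the primary screen, cut at about 50% in these data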;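 note: plate controls were negative control wells for no effect and 2.5 mM tranylcypromine positive control for full effect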
Active calls of the source: *; nt = not tested or not shown. Hits are enriched below; roughly 28% of the tested compounds scored in any of these assays.

SMILES | CYP2C9 inh | CYP2C9 act | Mac1 fbg enh | CYP2C19 activ | CD11b adhes inh | CYP2C19 inhib
CC1CCCCC1NC(=O)COC(=O)c1ccc(S(=O)(=O)N2CCOCC2)cc1 (stereo not drawn) | 3.6 | 1 | -0.1 | 1 | 2.8 | -1.1
CCN(CC)c1ccc(C2C(C(=O)Nc3ccccn3)=C(C)NC3=C2C(=O)CC(C)(C)C3)cc1 (stereo not drawn) | 93.9* | 0.1 | 5.3 | 0.6 | -3.8 | 42.2
N#Cc1nc(Cc2cccc3ccccc23)oc1NCCN1CCCCC1 | -4.6 | 1 | -1.9 | 1 | 3.9 | -4.1
COc1ccc(C(=O)NCCc2nnc(SCC(=O)Nc3ccc(Br)cc3)n2C)cc1 | 65.3* | 0.3 | 1.4 | 0.8 | -34.5 | 21.0
O=C(OCCOc1ccc(Br)cc1)c1cnccn1 | -6.0 | 1.1 | -5.5 | 0.4 | 2.6 | 61.6*
S=C(NCc1ccco1)Nc1cccc(Cl)c1 | -15.8 | 1.2 | -9.6 | 0.7 | 34.9 | 34.1
COc1ccc(NC(=O)c2ccccc2Cl)cc1NC(=O)CN1CCOCC1 | 10.5 | 0.9 | -0.1 | 0.8 | -5.2 | 17.3
COc1ccc(NC(=O)CCCNS(=O)(=O)c2cccs2)cc1 | 49.8 | 0.5 | -2.2 | 0.3 | -16.6 | 72.2*
Cc1cc(-c2csc(NC(=O)c3ccccc3C(F)(F)F)n2)c(C)n1Cc1ccccc1 | nt | nt | 4.7 | nt | -11.0 | nt
CCNC(=S)NNC(=O)c1cc(-c2cccc(C)c2)nc2ccccc12 | 51.8* | 0.5 | -5.4 | 1 | 59.5* | 4.3
Cn1c(CSCc2ccc(Cl)cc2)nnc1SCC(=O)Nc1nc2ccccc2s1 | 13.3 | 0.9 | 5.7 | 0.9 | -29.6 | 6.2
Cc1ccc(S(=O)(=O)NCCN=C(CN2CCCC2)NS(=O)(=O)c2ccc(C)cc2)cc1 | 96.8* | 0 | -1.1 | 0.7 | 13.7 | 25.5
CC(=O)Nc1ccc(OC(F)(F)C(F)C(F)(F)F)c(NC(C)=O)c1 (stereo not drawn) | -14.9 | 1.1 | 0.4 | 1.2 | -16.1 | -16.0
CCC(CC)C(=O)Nc1cccc(-c2nc3ccccc3o2)c1 | 65.6* | 0.3 | 8.6 | 0.4 | 7.1 | 58.6*
CC1CCc2c(C(=O)N3CCN(S(=O)(=O)c4cccs4)CC3)csc2C1 (stereo not drawn) | 77.1* | 0.2 | -1.8 | 0.2 | -64.5 | 77.7*
O=C(CCSc1ccccc1)NC(=O)COC(=O)c1ccc(OC(F)F)cc1 | nt | nt | -2.4 | nt | -7.9 | nt
CC(C)n1c(SCc2ccc(Cl)cc2)nc2c1c(=O)[nH]c(=O)n2C | 49.7 | 0.5 | 2.1 | 0.5 | -0.7 | 50.3*
O=C(CNC(=O)C12CC3CC(CC(C3)C1)C2)N1CCN(S(=O)(=O)/C=C/c2ccccc2)CC1 | nt | nt | 6.3 | nt | -5.4 | nt
Fc1ccc(N/N=C/C=C/c2ccccc2)c(F)c1 | nt | nt | 4.2 | nt | -2.6 | nt
O=C(CSc1nccc(=O)[nH]1)Nc1ccc(Br)c(Cl)c1 | 79.4* | 0.2 | -10.6 | 0.7 | 10.1 | 33.5
CCOC(=O)c1c(NC(=O)CN2CCCCC2)sc2c1CCN(C(=O)OCC)C2 | 47.1 | 0.5 | nt | 0.3 | nt | 65.2*
COC(C(=O)Nc1ccc(S(=O)(=O)Nc2ccc(F)cc2)cc1)c1ccccc1 (stereo not drawn) | nt | nt | 1.5 | nt | 9.6 | nt
N#CC1=C(N)NC(SCc2ccc(F)cc2)=C(C#N)C12CCCCC2 | 100.0* | 0 | -5.7 | 0 | 77.3* | 100.0*
COc1cc(SC)ccc1C(=O)Nc1ccccc1C#N | 34.8 | 0.7 | 71.1 | 0.8 | -6.7 | 15.1
Cc1cc(-c2csc(N)n2)c(C)n1CCc1ccccc1 | 66.1* | 0.3 | 11.7 | 0.2 | -12.8 | 84.3*
O=S(CC1CC1(Cl)Cl)CC1CC1(Cl)Cl (stereo not drawn) | nt | nt | 3.8 | nt | 4.3 | nt
CC(=O)Oc1ccc(N2C(=O)C3C4C=CC(CO)(O4)C3C2=O)cc1 (stereo not drawn) | -33.0 | 1.3 | 1.3 | 1.2 | 33.2 | -16.0
Cc1ccc(OCc2nnc(SCc3nc4ccccc4[nH]3)n2Cc2ccco2)cc1 | 64.7* | 0.4 | -7.8 | 0.8 | 69.2 | 19.2
Cc1cc(N)ccc1N1CCCC1 | -2.1 | 1 | nt | 0.9 | nt | 13.7

From PubChem
